Compounds with a hit are over-represented: about 1.7% of the library has one in this group of screens.
EBNA-1 inhibitor: blocks EBNA-1 binding to DNA. EBNA-1 DNA binding, fluorescence polarization. AID 1950. 300,000 compounds, 0.34% hits. inhibition, % at 14.8 µM; in the data active = inhibition above about 28%
ZTA counter: counter-screen for EBNA-1 inhibitors: inhibitors of Epstein-Barr virus ZTA. P03206. ZTA-DNA binding, fluorescence polarization. inhibition, % at 11 µM. 320,000 compounds, 0.15% hits. AID 2234; in the data active = inhibition above about 33%
Target sequence (P03206 whole entry, looked up): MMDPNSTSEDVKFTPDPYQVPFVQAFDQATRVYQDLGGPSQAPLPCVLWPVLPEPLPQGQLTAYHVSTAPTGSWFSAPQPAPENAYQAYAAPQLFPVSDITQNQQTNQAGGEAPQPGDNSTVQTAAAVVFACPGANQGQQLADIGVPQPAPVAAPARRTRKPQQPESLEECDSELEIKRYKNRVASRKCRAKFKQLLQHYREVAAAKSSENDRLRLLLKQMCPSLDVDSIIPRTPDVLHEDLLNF
LYPLA1 inh: counter-screen for PME1 inhibitors: inhibitors of human LYPLA1. recombinant LYPLA1, FP-Rh probe fluorescence polarization. inhibition, % at 5.9 µM. 320,000 compounds, 0.16% hits;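 active = inhibition above the mean of all tested compounds plus 3 SD, set per campaign, cut at about 14% in these data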;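 also: inhibitors block serine hydrolase probe labeling of LYPLA1 so polarization falls; 0% = enzyme with DMSO and 100% = wells lacking LYPLA1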
GSTO1 counter: blocks human GSTO1 in RBBP9 counter-screen | P78417 | recombinant GSTO1, activity-based probe fluorescence polarization | inhibition, % at 5.96 µM | 300,000 compounds, 1.1% hits;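 active = inhibition above the campaign mean inhibition plus 3 SD, cut at about 35% in these data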;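 also: 0% = GSTO1-1 with DMSO and 100% = wells lacking GSTO1-1 enzyme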
PAD4 inh: blocks human protein arginine deiminase 4 | AID 485272 | inhibition, % at 6.36 µM | Q9UM07 | recombinant PAD4, RCA probe fluorescence polarization | 330,000 compounds, 0.41% hits;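 active = percent inhibition above a cutoff equal to the mean of all tested compounds plus 3 SD, cut at about 15% in these data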;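 also: 0% = PAD4 with RCA probe and DMSO and 100% = probe without PAD4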
LYPLA2 inh: LYPLA2 (human) inhibition in PME1 counter-screen. O95372. inhibition, % at 5.9 µM. recombinant LYPLA2, FP-Rh probe fluorescence polarization. 320,000 compounds, 0.38% hits;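 active = inhibition above the screen-wide mean plus 3 SD, limit set per campaign, cut at about 26% in these data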;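 also: 0% = LYPLA2 with DMSO and 100% = wells lacking LYPLA2 enzyme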
GSTO1 confirm: confirmation of human GSTO1 inhibitors; shares compounds with GSTO1 counter; recombinant GSTO1, probe fluorescence polarization; inhibition, % at 5.96 µM; 2,400 compounds, 54% hits; AID 2176;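 active = inhibition above the primary screen's cutoff, its mean inhibition plus 3 SD, cut at about 35% in these data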;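 also: loss of polarization as inhibitors block binding of rhodamine sulfonate ester activity probe; 0% = GSTO1 with DMSO and 100% = wells lacking GSTO1 enzyme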
GSTO1 recomb ABPP: blocks recombinant human glutathione S-transferase omega 1; shares compounds with GSTO1 counter; recombinant GSTO1, gel ABPP SE-Rh probe fluorescence; inhibition, % at 1 µM; 130 compounds, 30% hits; AID 463110;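 active = inhibition of the enzyme GSTO1 above about 75%, limit read from the data; inactive = inhibition below that limit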
* marks the source's active call; other numbers are inactive results; nt = not tested or not shown.

SMILES	EBNA-1 inhibitor	ZTA counter	LYPLA1 inh	GSTO1 counter	PAD4 inh	LYPLA2 inh	GSTO1 confirm	others
COC(=O)CCC(=O)OC1(C)C(=O)C2=CN(CC3CC3)C(c3ccc(OC)cc3)=CC2=C(Br)C1=O (stereo not drawn)	8	-6	0	51*	-3	4	36*
Cc1ccc(C2(c3ccccc3)NC(=O)N(CC(=O)N3CC(=O)Nc4ccccc43)C2=O)cc1C (stereo not drawn)	nt	4	-7	nt	-2	-3	nt
CC(C)CNC(=O)NC(=O)COC(=O)c1cccc(NS(=O)(=O)c2ccc(F)c(F)c2)c1	17	-5	-2	4	4	-2	nt
COC(=O)\C(C(C)=O)=C(/C=C/C=C/C=C/N(C)C)N(C)C	11	-6	0	38*	4	2	-44
O=C(CCl)Nc1cc(-c2ccccc2)nn1-c1ccccc1	-14	-19	-2	65*	-5	3	89*
Cc1ccc2nc3n(c(=O)c2c1)-c1ccc(Cl)cc1C(=O)NC3Cc1ccccc1 (stereo not drawn)	nt	-10	-6	nt	-1	-10	nt
Cc1ccc(CSC2=NCCN2C(=O)c2ccc(S(=O)(=O)N(C)C)cc2)cc1	3	21	2	8	0	2	nt
O=[N+]([O-])c1ccc(Nc2nc(NC3CCCCC3)nc(N3CCCC3)n2)cc1	10	-8	-9	-3	-2	-9	nt
Cc1cccc(N(Cc2cc(=O)[nH]c3ccccc23)C(=O)CCl)c1	5	14	1	90*	14	-2	91*	GSTO1 recomb ABPP=76*
C1=CC2=NC34CCCCC3CC3=C(CCCC3)N4C2=CC1=NC1CCCCC1 (stereo not drawn)	-1	-1	0	76*	7	5	8
CCc1ccccc1N(CC(=O)Nc1cccnc1)S(=O)(=O)c1ccccc1	-11	-1	-1	-1	-5	-2	nt
O=c1c(O)c(-c2ccc(O)c(O)c2)oc2cc(O)cc(O)c12	7	8	-20	57*	-8	-18	66*
O=C(CCl)N1CCCC1c1ccc2c(c1)OCCO2 (stereo not drawn)	-3	3	-3	55*	1	1	70*	GSTO1 recomb ABPP=7
C/C(=N/NC(=O)Cc1cc(=O)[nH][nH]1)c1ccc([N+](=O)[O-])cc1	6	19	0	57*	-10	-3	6
CCOC(=O)c1c(CN(C)C)n(C)c2c(O)c(N=NC(N)=O)c3ccc(Br)cc3c12	-1	2	2	49*	-10	11	29
CC1CC(C)CN(CC(O)COCCOc2ccc(Br)cc2)C1 (stereo not drawn)	11	6	1	2	0	1	nt
Cc1cccc(NC(=O)NCc2ccc3c(c2)cc(C)n3C)c1	-2	8	0	1	-6	-8	nt
CCCCCCc1c(O)c2ccccc2[nH]c1=O	7	-3	1	-2	2	4	nt
CC1(OC(=O)c2ccc(Cl)nc2)C(=O)C=C2C=C(c3ccsc3)OC=C2C1=O (stereo not drawn)	2	-11	0	24	-5	7	nt
COc1ccc(C2CC(=O)N(C)c3ccccc3S2)cc1 (stereo not drawn)	7	0	8	47*	1	5	2
O=C(NCCCN1CCN(c2cccc(Cl)c2)CC1)c1ccc(N2CCCC2=O)cc1	-8	-3	-1	5	-5	5	nt
O=C(CCN1C(=O)c2ccc([N+](=O)[O-])cc2C1=O)Nc1ccccc1C(=O)O	-11	-8	2	-2	-3	2	nt
COc1ccc([C@H]2CC(=O)C=C(c3ccc(OC)nc3)C2)cc1	nt	-15	5	nt	-5	5	nt
COc1ccc(C(C(=O)NC2CCCCC2)N(C(=O)CCl)c2ccc(Cl)cc2)cc1 (stereo not drawn)	-2	4	-2	97*	3	-3	89*	GSTO1 recomb ABPP=91*
Cc1oc2c(cc(NS(=O)(=O)c3ccc(C(C)C)cc3)c3ccccc32)c1C(=O)O	1	14	-9	4	-5	1	nt
O=[N+]([O-])c1cc(S(=O)(=O)N2CCCC2)ccc1NN=C1CCCCC1	1	1	-1	-3	7	7	nt
CCN(C(=O)CSc1nnnn1-c1ccccc1)C1CCS(=O)(=O)C1 (stereo not drawn)	-6	-5	-1	6	-3	-10	nt

Compound activity deposited in PubChem BioAssay by The Scripps Research Institute Molecular Screening Center.
